# Bioassay records from PubChem BioAssay.
# PNC assembly inh: blocks assembly of the perinucleolar compartment | activity change (PNC), negative = inhibition, % at 10 µM | AID 2417 | PC3M PTB-GFP, PNC prevalence imaging, 16 h; active compounds read low | hit rate 3.1% among 140,000;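 active = readout at or below -70, meaning at least 70% loss of cells showing the perinucleolar compartment, a nuclear body marking cancer cells; inconclusive = readout between -30 and a set limit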;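 also: plate controls were DMSO wells for no effect and camptothecin positive control wells for full effect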
#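 Compounds are pinned in duplicate onto adhered PC3M cells stably expressing GFP-tagged PTB and incubated 16 h at 37 C. Cells are then fixed, nuclei stained with Hoechst, and PNC-positive cells counted.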
# ALDH1A1 block: inhibitors of human aldehyde dehydrogenase 1A1. Potency, µM (titrated, usually from 75.3 µM), for inactives: at the top dose activity, negative = inhibition, hits mostly inhibitors. hit rate 7.3% among 220,000. Purified ALDH1A1, NADH fluorescence, propionaldehyde substrate. P00352;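 also: potency is read from the fitted curve at half-maximal effect; plate controls were no enzyme wells and a reference inhibitor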
# HPGD block: blocks human HPGD enzyme activity; hit rate 4.3% among 150,000; purified HPGD, NADH fluorescence kinetic, PGE2 substrate; Potency, µM, for inactives: at the highest dose activity change, negative = inhibition, actives largely listed as inhibitors; also: potency is read from the fitted curve at half-maximal effect
# Target sequence (P15428 whole entry, looked up): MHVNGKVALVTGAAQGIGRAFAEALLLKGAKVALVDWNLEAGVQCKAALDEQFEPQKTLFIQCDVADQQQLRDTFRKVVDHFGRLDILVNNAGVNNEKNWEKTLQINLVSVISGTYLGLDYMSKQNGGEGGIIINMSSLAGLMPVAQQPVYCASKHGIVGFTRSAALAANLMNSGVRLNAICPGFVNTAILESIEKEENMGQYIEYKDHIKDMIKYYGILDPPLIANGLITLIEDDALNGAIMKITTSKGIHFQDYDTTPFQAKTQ
#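 NADH formation kinetics: reaction with 30 uM PGE2 and 1 mM NAD+ (final), 20 nM enzyme, Tris-HCl pH 8 with Tween 20, after 15 min compound preincubation at room temperature. Fluorescence change, last versus first of five reads.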
# JMJD2E inh: blocks human JMJD2E demethylase activity | B2RXH2 | JMJD2E catalytic domain, FDH-coupled NADH fluorescence (FDH is formaldehyde dehydrogenase) | Potency, µM (highest dose often 57.1 µM), without a hit: at the highest dose activity change, negative = inhibition, usual class: inhibitors | hit rate 1.6% among 230,000;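 also: potency is read from the fitted curve at half-maximal effect; 0% = wells with enzyme and -100% = buffer wells without enzyme; nearly all actives have a fitted effect of over 50% in size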
# Target sequence (B2RXH2 1-337 limits assumed): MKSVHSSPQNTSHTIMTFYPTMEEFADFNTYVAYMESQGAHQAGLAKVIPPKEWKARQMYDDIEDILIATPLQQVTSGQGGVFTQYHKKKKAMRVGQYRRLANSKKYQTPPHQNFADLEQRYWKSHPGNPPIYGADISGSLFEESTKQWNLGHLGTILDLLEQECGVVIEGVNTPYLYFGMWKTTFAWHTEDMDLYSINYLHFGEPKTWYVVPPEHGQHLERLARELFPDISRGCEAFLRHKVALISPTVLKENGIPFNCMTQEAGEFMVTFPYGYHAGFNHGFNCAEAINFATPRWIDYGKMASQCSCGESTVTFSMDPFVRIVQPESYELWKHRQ
# The depositor's hits bear a star; ? = inconclusive; . = no result given; [ ] = dose if it differs, or a comment. Sampled rows, rich in hits. Any-hit rate of the full collection: about 11%. Unless noted, calls follow the shape of the dose curve; as a rule, active = well fitted inhibition curve with a large enough effect (not every such curve was filed as active); inconclusive = small, poorly fitted or top-dose-only effect, or another doubt; inactive = no such curve, though single readings can be large or run the other way. Unless noted, % is scaled to controls: 0 for no effect and ±100 for the full control effect.
SMILES,PNC assembly inh,ALDH1A1 block,HPGD block,JMJD2E inh
CCN(CC)C(=S)SCC(=O)Nc1nc(-c2ccccc2)c(-c2ccccc2)o1,34,13µM*,-10%,-12%
N=c1n(CC(=O)c2ccc([N+](=O)[O-])cc2)c2ccccc2n1Cc1ccccc1Cl,-88*,-11%,-6%,-1%
Cc1ccc(S(=O)(=O)NC(=O)NN2CC3CCCC3C2)cc1 (configuration not stated),.,?,-7%,-22%
Cc1cccc(C(=O)N/N=C/c2cc(Br)c(Br)o2)c1,3,-9%,-10%,-6%
Cc1ccc(S(=O)(=O)Nc2ccc(-c3cn4ccc(C)cc4n3)cc2)cc1,?,-3%,.,?
Cc1c(Br)c([N+](=O)[O-])nn1CC(=O)Nc1ccc(Cc2ccncc2)cc1,-93*,?,-18%,4%
COc1cc(C)c(CNC2CCCCC2)cc1C,21,-2%,5%,-25%
CCc1nnc(NC(=O)CSc2nccn2-c2cccc(C)c2C)s1,8,16µM*,-16%,1%
O=C(c1cc2ncc(Br)cn2n1)N1CCN(C(=O)c2ccco2)CC1,-15,25µM*,-23%,-2%
O=C(CSc1nc2ccccc2c(=O)n1CCC(=O)N1CCCCC1)NCc1ccccc1,?,8.9µM*,-11%,2%
Cc1cccc(N(C(=O)Nc2ccccc2)C2=NCC(C)S2)c1 (configuration not stated),9,-3%,18µM*,-5%
CCOc1ccc2nc(SCc3ccc(OC)cc3)sc2c1,11,-11%,-24%,3%
CCC(CC)COC(=O)C(C#N)c1nc2ccccc2nc1N1CCOCC1 (configuration not stated),?,10µM*,-28%,0%
C=C(C)C(=O)OC[C@@H]1CCC[N@+]2(C)CCCCC12 (some centres not stated),.,0%,-8%,-28%
CC1CCCCN1C(=O)/C=C/c1ccccc1[N+](=O)[O-] (configuration not stated),.,-1%,.,1%
CC[C@H](NC(=O)c1c(C)c(-c2ccccc2)nc2ccccc12)c1ccccc1,.,5µM*,-30%,-7%
Cc1ccc(CSc2ccc(-c3ccco3)nn2)cc1,-26,-10%,-21%,-7%
CC(C)C[C@H](NC(=O)c1nc[nH]c1C(=O)N(C)Cc1ccccc1)C(=O)OC(C)(C)C,.,7.9µM*,.,-9%
O=C(O)CNS(=O)(=O)c1ccc(F)cc1,?,-5%,5%,11%
COc1ccc(C(=O)Nc2cc(-c3nn4c(C)nnc4s3)ccc2C)cc1,-9,4%,?,6%
Cc1ccccc1N1C(=O)c2cccc([N+](=O)[O-])c2C1=O,.,7%,.,-15%
O=C(CSc1nc(-c2ccco2)cc(C(F)(F)F)n1)N1CCN(Cc2ccccc2)CC1,31,16µM*,?,-8%
OCCNCCOc1ccccc1-c1ccccc1,11,-12%,3%,-27%
COc1ccc(NC(=O)Cc2coc3cc(C)c(C(C)C)cc23)cc1S(=O)(=O)N1CCOCC1,?,22µM*,-14%,?
O=C(Nc1c2c(nn1-c1ccc(F)cc1)CS(=O)(=O)C2)C12CC3CC(CC(C3)C1)C2,7,4µM*,-13%,4%
SMILES,PNC assembly inh,ALDH1A1 block,HPGD block,JMJD2E inh
Cc1ccc(SCC2(O)CCN(S(=O)(=O)c3ccc(Cl)cc3)CC2)cc1,-100*,?,-9%,1%
COCCn1c(=O)c(-c2cc(F)cc(F)c2)nc2cnc(Nc3cccc(OC)c3)nc21,.,5%,-8%,.
O=C(CSc1ccc(-c2ccccc2)nn1)Nc1ccc2c(c1)OCCO2,-113*,-12%,-5%,10%
CCOC(=O)CNC(=O)c1ccc2[nH]c3c(c2c1)CCCC3,7,-7%,-15%,?
c1ccc(Cn2nnnc2C(c2cccs2)N2CCCCCC2)cc1 (configuration not stated),15,14µM*,4%,12%
COC(=O)c1ccc(Nc2cc(C)nc3ncnn23)cc1,17,-8%,.,7%
CCOC(=O)c1ccc(N=CC2=C(O)CC(C)(C)CC2=O)cc1,19,?,?,?
CN(C)c1ccc(/C=N/N=C(N)N)cc1[N+](=O)[O-],.,-12%,.,-13%
O=C(CN1CCN(c2ccc(O)cc2)CC1)Nc1cc(S(=O)(=O)N2CCCC2)ccc1Cl,.,14µM*,.,?
CCOC(=O)C1=C(C)OC(N)=C(C#N)C1c1ccc(O)c(OC)c1 (configuration not stated),16,8%,-14%,-10%
Cn1nnnc1SCC(=O)Nc1ccccc1Cc1ccccc1,9,-6%,-10%,2%
C=C(Br)CN(C)CC(=C)Br,.,-3%[13.5 µM],-1%,.
Cc1ccccc1/C=C1\SC(=S)N(/N=C/c2cc([N+](=O)[O-])ccc2O)C1=O,.,0.4µM*,.,-29%
O=C(O)c1ccccc1-c1c2ccc(=O)cc-2oc2cc(O)ccc12,.,-7%,?,.
CCOc1ccc(NC(=O)CSc2nc3ccccc3c(=O)n2CCNC(C)=O)cc1,-107*,-11%,-4%,-5%
O=C(c1c(Cl)cccc1Cl)N1CCCCCC1,9,3%,28µM*,-3%
CCOC(=O)CNc1oc(-c2ccccc2)nc1-c1ccccc1,.,-1%,-5%,-5%
CN(C)CCC(=O)c1cccc(Br)c1,.,0.04µM*,.,?
COc1ccc(-n2c(=O)cnc3cnc(Nc4ccccc4)nc32)cc1,.,?,-4%,.
Cc1c(Cl)cc(C(C)(C)C)c(O)c1Cc1c(C)c(Cl)cc(C(C)(C)C)c1O,.,3%[13.5 µM],-1%,.
COc1ccc(C(=O)c2sc3nc(C)cc(-c4cccs4)c3c2N)cc1OC,-82*,6%,-11%,-1%
Clc1ccc(-c2ccccc2)nn1,.,.,.,2%
CC(=O)NC1Sc2ccccc2N=C1c1ccccc1 (configuration not stated),9,25µM*,?,?
CCOc1ccc2nc3sc(C(=O)N4CCN(C)CC4)c(N)c3cc2c1,-1,-11%,14µM*,-26%
COc1ccc(NC(=O)c2csc(Cc3ccc(Cl)cc3)n2)cc1,.,-3%,.,?
SMILES,PNC assembly inh,ALDH1A1 block,HPGD block,JMJD2E inh
CCOC(=O)c1[nH]c2ccc(OCC)cc2c1CCCN1C(=O)c2ccccc2C1=O,-11,?,-16%,-11%
O=C(Nc1ccc(N2CCOCC2)cc1)c1ccc2nc(-c3ccco3)c(-c3ccco3)nc2c1,-20,3%,-9%,4%
CCOC(=O)Cn1nc(C)n(-c2c(C)cccc2C)c1=O,.,-11%,.,-2%
CC1=C(C(=O)Nc2ccc(F)c(F)c2)C(c2cccs2)NC(=S)N1 (configuration not stated),-17,0.63µM*,-6%,-4%
COc1cc(/C=C(\C#N)C(=O)NC2CCCCC2)ccc1OCc1ccc(C(=O)O)cc1,.,14µM*,.,-4%
Clc1cc(Cl)cc(C2=NCCC(c3ccccc3)O2)c1 (configuration not stated),89,-2%,-11%,-9%
COc1ccccc1OCCCOc1c(Cl)cc(C)cc1Cl,-2,-2%,14µM*,7%
N#Cc1ccc(NC(=O)Cn2c3[n+](c4ccc(C(F)(F)F)cc42)CCCCC3)cc1,.,-19%,.,25µM*
CCn1c(C)cc(/C=C2\NC(=O)N(Cc3ccc(Cl)cc3)C2=O)c1C,?,?,-18%,?
O=C(CSc1ccc2nnc(-c3ccc(Cl)cc3)n2n1)N1CCc2ccccc21,?,?,14µM*,3%
Nc1nonc1-n1nnc(C(=O)N/N=C/c2ccccc2Cl)c1COc1ccc(F)cc1,.,.,.,6%
COc1ccc(C(C)=O)cc1CSc1nc(C)cc(C)n1,.,?,.,-11%
O=C(NC(=S)Nc1ccccc1Cl)c1csnn1,-30,4.5µM*,?,6%
O=c1c2c3c(sc2nc(NCCO)n1CCc1ccccc1)CCCCC3,-28,?,-16%,-16%
CCCCNC(=O)CCNS(=O)(=O)c1ccc(Br)cc1,25,-4%,-5%,-7%
